This is one part of a sample in which hits are shown more often than they occur.
Dicer processing: blocks human Dicer maturation of pre-miR-21 | Q9UPY3 | cat-ELCCA pre-miR-21 Dicer processing, chemiluminescence; stronger effect = higher value | z-score at 25 µM | actives 6% (n = 47,000) | AID 1347074; in the data active means z-score above about 3, passing the limit was not always enough;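 further: plate controls were vehicle for no effect and no enzyme for full effect; higher signal means more uncleaved substrate so more Dicer inhibition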
* = called active by the depositor.

SMILES	Dicer processing
COc1ccc(C2C(C#N)=C(N)Oc3cc(O)ccc32)cc1Br (centres undefined)	0.46
CCNS(=O)(=O)c1ccc(Cl)cc1I	-0.75
COc1ccc(Oc2nc3c(c(=O)n(Cc4ccc(Br)cc4)c(=O)n3C)n2C)cc1	4.1*
CCN(CC)CCCNC(=O)Cn1nc([N+](=O)[O-])c(Br)c1C	-0.61
O=C1CC(CSc2nnnn2-c2ccccc2)=NN1c1nc2ccccc2[nH]1	-2.3
Cc1cc(C)c(S(=O)(=O)Nc2ccc(O)c(Sc3ncn[nH]3)c2)cc1C	7.3*
c1ccc(-c2oc3ncn4nc(-c5ccco5)nc4c3c2-c2ccccc2)cc1	-0.67
Cc1nc(C)c(-c2csc(Nc3ccc(C(=O)O)cc3)n2)s1	-1.9
COC(=O)COc1ccc2c(c1)C(=O)c1cc(OCC(=O)OC)ccc1-2	-4.1
Cn1cccc1CNCC(O)C(F)(F)F (centres undefined)	-0.06
CC(C)S(=O)(=O)c1cscc1Cl	-1.4
CCOC(=O)C1=C(C)Nc2nnnn2C1c1ccc(OCc2ccccc2)c(OC)c1 (centres undefined)	2.9
Cn1nc(NC(=O)c2c(F)cccc2Cl)c2c(F)cccc21	0.82
Cc1noc(NC(=O)c2ccc(C(F)(F)F)cc2)c1[N+](=O)[O-]	4.6*
Cc1csc2c(=O)n(CCO)c(=O)[nH]c12	4.6*
O=C(Nc1cccc2cccnc12)c1csc2c1CCCC2	-0.41
Cc1ccc(S(=O)(=O)NC(=O)Nc2cc(C)on2)cc1	-0.09
O=S(=O)(CS(=O)(=O)NCc1cccs1)NCc1cccs1	0.15
O=c1[nH]c2ccccc2c2ccccc12	-0.32
CCOC(=O)c1cc(C(C)(C)C)n(-c2ccc([N+](=O)[O-])cc2)c1C	-0.82
O=[N+]([O-])c1ccc(C23CC4CC(CC(Br)(C4)C2)C3)cc1	4
Cc1ccc(C(=O)CSc2nc(C)cc(=O)[nH]2)cc1	4.6*
CCOC(=O)c1c(C)oc2cc(Br)c(OCc3ccc(C(=O)OC)cc3)cc12	0.11
CC(Oc1ccc(Cl)cc1Cl)C(=O)Oc1ccc(Cl)cc1Cl (centres undefined)	8.2
O=C1CC2(CCCC2)CC(=O)N1CCCCN1CCN(c2ncccn2)CC1	-0.29
SMILES	Dicer processing
CCCCc1ccc(NC(=O)NC2Cc3ccccc3C2)cc1	0.6
COc1ccc2[nH]cc(CCNS(=O)(=O)c3ccc(N)cc3)c2c1	0.58
COc1ccc(C(=O)Oc2ccc3c(=O)c(Oc4ccccc4Br)coc3c2)cc1OC	3.1*
Cc1cc(=O)[nH]c(SCC(=O)N(c2ccccc2)c2ccccc2)n1	1.3
COc1ccc(OC)c(C(=O)c2ccc(N)cc2)c1	1.9
Cn1c(=O)c2[nH]c(NCCCN3CCOCC3)nc2n(C)c1=O	2.5
COc1ccc(NCC(O)Cn2c3ccccc3c3ccccc32)cc1 (centres undefined)	9
Cc1cccn2cc(-c3cccc(S(=O)(=O)N4CC(C)OC(C)C4)c3)nc12 (centres undefined)	-0.05
CC(=Nc1ccc(Cl)cc1)c1ccsc1	0.26
O=[N+]([O-])c1ccc2c(c1)ncn2-c1ccccc1	1.7
COC(=O)C(C(=O)OC)=C(NC(N)=O)SC	-0.39
CN(C)CCN1C(=O)C(=O)c2ccccc21	-1.5
Cc1nc2ccccc2c2c1C(=O)N(c1cccc(C(=O)OCC(=O)C(C)(C)C)c1)C2=O	-1.5
CCNc1nc(-c2ccccc2)cs1	3.3*
COc1ccc(-c2c(C)nn3c(-c4ccccc4)cc(C)nc23)cc1OC	2.2
Cc1ccnc(NS(=O)(=O)c2ccc(N)cc2)n1	2.3
CN(C)CCCNS(=O)(=O)c1cc(C(F)(F)F)cc(C(F)(F)F)c1	2.7
Nc1ccc(S(=O)(=O)NCc2cccnc2)cc1	2.5
Brc1ccc(C2N(c3ccccc3)CCN2c2ccccc2)cc1	1.9
O=C(Nc1ccc(-n2ccc(C(F)(F)F)n2)cc1)C1=Cc2cc(Cl)ccc2OC1	-0.62
O=C(O)/C=C/C(=O)Nc1ccc(-n2ccc(C(F)(F)F)n2)cc1	0.57
COC(=O)c1ccc(C(=O)OC)c(N(C)S(C)(=O)=O)c1	0.19
COc1ccc(C2C(C#N)=C(N)SC3C(=O)N(c4ccc(Br)cc4)C(=O)C32)cc1 (centres undefined)	-1.1
COC(=O)C1=C(C)NC2=C(C(=O)CC(c3ccccc3)C2)C1c1ccccc1Br (centres undefined)	7.6*
CCOc1ccc2nc(NC(=O)c3cccs3)sc2c1	4*
SMILES	Dicer processing
COC(=O)c1nn(-c2ccc(OC)cc2)c(=O)c2c(N)sc(C)c12	-2.5
Cn1cc(Cl)c(/C=C(\C#N)C(=O)c2ccc(Cl)cc2)n1	0.36
CCOCCOC(=O)COc1ccc2c(=O)c(Oc3cc(C)ccc3C)coc2c1	3.4*
Cc1cccc(C)c1NC(=S)NC1CC(C)CC(C)(C)C1 (centres undefined)	1.1
COc1cc(C2NC(=O)c3c(sc4c3CCCC4)N2)cc(OC)c1OC (centres undefined)	-0.42
CCOc1ccc2nc(SCCCOc3ccccc3)[nH]c2c1	-0.44
CCN1C(=O)C(NC(C)=O)c2cc(Br)ccc21 (centres undefined)	0.12
CCOc1ccc(S(=O)(=O)Nc2cc(Cl)c3oc4c(c3c2)C(=O)CCC4)cc1	1.2
CC(NC(=O)/C=C/C(=O)O)c1ccccc1 (centres undefined)	-1.1
COc1ccc(C(F)(F)F)cc1-n1ccc(-c2ccc(C)cc2)nc1=S	-0.03
CC1=C(C(=O)Nc2ccc(F)cc2)SCCO1	1
O=C(NCc1ccco1)C1CCCN1S(=O)(=O)c1ccc2ccccc2c1 (centres undefined)	-0.9
CCOc1ccccc1C1Nc2ccc(C)cc2-c2cc(C)nn21 (centres undefined)	4.1*
CC(=O)Nc1c(C)cc(Cl)cc1Cl	-0.62
O=C(Nc1cc2cc([N+](=O)[O-])ccc2oc1=O)c1c(F)cccc1F	0.49
c1ccc(-c2cc(N3CCOCC3)c3ccccc3n2)cc1	1.1
CC(Nc1ncnc2ccccc12)C(=O)O (centres undefined)	3.3*
OC(Cc1nc2ccccc2[nH]1)c1ccccc1Cl (centres undefined)	-0.1
Cc1c2c(=O)n(-c3ccccc3)[nH]c2cc(=O)n1Cc1ccco1	3.3*
CC(=O)Oc1cc(Sc2ccccc2)ccc1[N+](=O)[O-]	0.18
CCSCCOC(=O)C1=C(C)NC2=C(C(=O)CC(c3ccccc3)C2)C1c1ccc(N(C)C)cc1 (centres undefined)	1.6
NC(=O)C1CCN(C(=O)CN(CC(=O)N2CCC(C(N)=O)CC2)Cc2ccco2)CC1	0.68
COc1ccc(C(=O)CSc2nc3nc(C)cc(C)c3c(=O)[nH]2)cc1	0.89
Cc1nn2c3ccccc3n(CCN3CCCCC3)c2nc1=O	3.1*
CCOC(=O)c1sc(NC(=O)C2COc3ccccc3O2)c(C(=O)OCC)c1C (centres undefined)	3.3*
SMILES	Dicer processing
CC(C)c1ccc(S(=O)(=O)N(C(=O)c2cccnc2)c2ccc3oc(=O)sc3c2)cc1	2.7
COc1cccc(OC)c1C(=O)Oc1ccc2c(=O)c(Oc3ccccc3Br)coc2c1	2.5
CCCNC(=O)Cn1nc(C(F)(F)F)c(Br)c1C	-0.64
CCOc1cc(C2C(C(=O)OC)=C(C)Nc3nnnn32)ccc1OCc1ccccc1 (centres undefined)	-0.01
COc1cc(C2c3c(oc4ccccc4c3=O)C(=O)N2c2ccc(C)cn2)ccc1O (centres undefined)	4.3*
CCCCCCCC(=O)c1ccc(OCC)cc1O	0.47
c1ccc(CN(Cc2ccccc2)c2ncnc3nc[nH]c23)cc1	-0.92
CC1(C)CC(=O)c2c(S(C)(=O)=O)sc(C(=O)OCc3ccccc3)c2C1	-0.76
CSc1nc2c(c(=O)n(C)c(=O)n2C)n1Cc1ccc(Cl)cc1	1
O=C(CN1C(=O)c2ccccc2C1=O)Nc1cscc1S(=O)(=O)c1ccccc1	0.12
CC1CCN(c2nc(-c3ccccc3)ns2)CC1	3

Screening results as filed in PubChem.
